Inconclusive results are not listed. Active and inactive are the calls of the source. Calls come from the whole dose curve; as a rule, active = well fitted inhibition curve with a large enough effect; inconclusive = small, poorly fitted or top-dose-only effect, or effect the other way; inactive = flat fitted curve, though single readings scatter.
Target: D(1A) dopamine receptor (Homo sapiens) (UniProt P21728)
Test: HTS Assay for Allosteric Agonists of the Human D1 Dopamine Receptor: Primary Screen for Antagonists (AID 488983);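 note: calcium flux response to an EC80 dopamine challenge measured with no-wash dye; nearly all actives have a fitted effect of over 65% in size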
Conditions: D1 receptor cell assay, antagonist mode, qHTS titration; series mostly up to 41.8 µM
Summary of the method: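 Calcium-flux read-out in inducible HEK293 T-REx cells expressing D1, dye-loaded 30–90 min at room temperature. Kinetic reads: 180 s after compound (agonist phase), then 180 s after an EC80 dopamine challenge.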

D(1A) dopamine receptor (Homo sapiens), sequence (P21728 whole entry, looked up): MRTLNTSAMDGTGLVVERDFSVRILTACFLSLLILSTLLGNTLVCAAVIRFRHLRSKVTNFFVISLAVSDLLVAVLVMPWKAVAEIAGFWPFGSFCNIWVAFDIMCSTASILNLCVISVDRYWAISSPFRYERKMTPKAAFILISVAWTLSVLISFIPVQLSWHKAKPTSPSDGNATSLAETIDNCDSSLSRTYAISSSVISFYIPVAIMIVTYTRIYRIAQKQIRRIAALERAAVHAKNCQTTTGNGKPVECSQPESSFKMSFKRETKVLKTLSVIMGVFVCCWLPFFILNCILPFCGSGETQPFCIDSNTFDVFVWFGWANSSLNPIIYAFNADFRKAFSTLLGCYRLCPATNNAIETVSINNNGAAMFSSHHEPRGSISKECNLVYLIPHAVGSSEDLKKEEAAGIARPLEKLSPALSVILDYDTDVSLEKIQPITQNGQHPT

Row | SMILES | outcome
1 | CCN(CC)CCn1c(=O)c(Cc2ccc(OC)cc2)nc2ccccc21 | inactive
2 | COc1cc2ncnc(Nc3cccc(Cl)c3)c2cc1OC | inactive
3 | CC(C)NCC(O)c1ccc(NS(C)(=O)=O)cc1 (centres undefined) | inactive
4 | Nc1nc(N)c2nc(CNc3ccc(C(=O)NC(CCC(=O)O)C(=O)O)cc3)cnc2n1 (centres undefined) | inactive
5 | N[C@@H](Cc1ccc(O)c(O)c1)C(=O)O | inactive
6 | CC1=C(C(=O)O)N2C(=O)[C@@H](NC(=O)C(N)c3ccccc3)[C@H]2SC1 (some centres undefined) | inactive
7 | NC(=O)c1ccc2[nH]ccc2c1 | inactive
8 | OCc1ccc(-c2nn(Cc3ccccc3)c3ccccc23)o1 | inactive
9 | CCCCS(=N)(=O)CCC(N)C(=O)O (centres undefined) | inactive
10 | NC(=O)c1cccc(N)c1 | inactive
11 | CCN(CC)CC#CCOC(=O)C(O)(c1ccccc1)C1CCCCC1 (centres undefined) | inactive
12 | COc1cc2nc(N3CCCN(C)CC3)nc(NC3CCN(Cc4ccccc4)CC3)c2cc1OC | inactive
13 | O=C(O)C1CCCN(CCC=C(c2ccccc2)c2ccccc2)C1 (centres undefined) | inactive
14 | CC1CC2C3CCC4=CC(=O)C=C[C@]4(C)[C@@]3(F)[C@@H](O)C[C@]2(C)[C@@]1(O)C(=O)CO (some centres undefined) | inactive
